# Hits are enriched below; roughly 2.6% of the tested compounds scored in any of these assays.
# PHOSPHO1 block: PHOSPHO1 (human) inhibition. Q8TCT1. recombinant PHOSPHO1, absorbance phosphatase assay. inhibition, % at 13.3 µM. actives 1.1% (n = 290,000); in the data active means inhibition above about 60%
# Target sequence (Q8TCT1 whole entry, looked up): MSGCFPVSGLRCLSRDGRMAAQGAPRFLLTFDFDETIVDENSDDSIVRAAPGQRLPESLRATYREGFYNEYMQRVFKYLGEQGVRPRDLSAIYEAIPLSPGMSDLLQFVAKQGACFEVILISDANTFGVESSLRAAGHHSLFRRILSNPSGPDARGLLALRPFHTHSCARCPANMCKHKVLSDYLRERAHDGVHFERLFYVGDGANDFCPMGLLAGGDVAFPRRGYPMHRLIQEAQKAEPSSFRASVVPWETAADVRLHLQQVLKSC
# PABP1 MLLE inh: blocks PAM2 peptide binding to the PABP1 MLLE domain. GST-MLLE / FITC-PAM2 fluorescence polarization. P11940. inhibition, % at 20 µM. AID 588489. actives 0.36% (n = 360,000); in the data active means inhibition above about 35%, passing the limit was not always enough;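 further: plate controls were DMSO wells with GST-MLLE for no effect and wells lacking GST-MLLE protein for full effect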
# eIF4H inh: inhibitors of RNA binding by human eIF4H. eIF4H fluorescence polarization binding assay. inhibition, % at 35 µM. actives 0.94% (n = 290,000). Q15056. AID 2012;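 further: calls also rest on retests at 20 µM and on dose response follow-up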
# PABP polyA inh: blocks human PABP binding to poly(A) RNA; calls only at 35 µM; P11940; actives 1% (n = 290,000); fluorescence polarization;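 further: calls also rest on retests at 20 µM and on dose response follow-up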
# A3A deaminase: blocks human APOBEC3A ssDNA deamination | recombinant A3A, FAM/TAMRA ssDNA deamination fluorescence | inhibition, % at 20 µM | actives 0.41% (n = 330,000);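 active means at least 40% inhibition at 20 µM here, with at most 30% in a related deaminase screen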;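 further: plate controls were A3A with DMSO for no effect and wells lacking A3A enzyme for full effect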
# APOBEC3G inh: inhibitors of human APOBEC3G DNA deaminase; recombinant A3G, ssDNA deamination FAM/TAMRA fluorescence; inhibition, % at 20 µM; actives 0.28% (n = 330,000); AID 493012;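 active means inhibition of at least 40% at 20 µM, with no more than 30% in the related APOBEC3A deaminase screen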;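 further: plate controls were DMSO wells with A3G for no effect and wells lacking A3G enzyme for full effect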
# Active calls of the source: *; i = inactive; u = inconclusive; x = no result shown; + = active, no number. Unless noted, how the calls were made is not given here.
SMILES,PHOSPHO1 block,PABP1 MLLE inh,eIF4H inh,PABP polyA inh,A3A deaminase,APOBEC3G inh
COc1ccc(C(=O)NC2CCCc3c2cnn3-c2cccc(C)c2C)o1 (stereo unspecified),64*,-6,x,x,-7,-7
CCN1CCN(c2cc(N3CCN(C(=O)c4ccco4)CC3)c3c4c(onc24)-c2ccccc2C3=O)CC1,-8,23,94*,+,-1,0
C=CCNC(=S)NNc1nc2sc3c(c2c(=O)[nH]1)CC(C)(C)OC3,-11,-49,3,i,-1,-3
CN1C(C(=O)c2ccccc2)=C(N)c2ccccc2S1(=O)=O,64*,-4,0,i,-5,-19
CCn1c(C)nc2cc(C(N)=O)ccc21,30,-3,99*,+,-3,-5
O=C(COC(=O)c1cccnc1Cl)Nc1ccc2c(c1)OCO2,32,-4,-3,i,-1,0
COc1cc(OC)c2ccc(=O)oc2c1C(CCN1CCOCC1)c1ccc2c(c1)OCO2 (stereo unspecified),x,4,x,x,2,1
CC1=C(C(=O)OCc2ccccc2)N2C(=O)[C@@H](NC(=O)COc3ccccc3)[C@H]2SC1,-19,1,-9,i,-7,-10
Cc1oc(-c2ccccc2F)nc1CSCC(=O)NC1CCC(C)CC1 (stereo unspecified),29,3,-12,i,-1,-4
O=C1/C(=C/c2cccnc2)SC(=S)N1c1ccc(F)cc1,-19,43*,2,i,-1,1
Cc1cc(C)nc(NC(=O)CSc2nc3ccccc3o2)n1,69*,-41,10,i,7,1
CCCc1nc2c([nH]1)c(=O)n(C)c(=O)n2C,-1,3,0,i,0,-3
O=C(NNC(=O)c1ccccc1Br)c1ccc(SCC2CCCO2)c([N+](=O)[O-])c1 (stereo unspecified),28,-1,8,i,-2,-4
COc1ccc(CNC(=O)c2cccc(S(=O)(=O)N3CCN(C)CC3)c2)cc1,2,-6,3,i,-4,-9
Cc1ccccc1N=C1SCCN1C(=O)CN1C(=O)NC2(CCCC2)C1=O,x,-9,x,x,1,-10
CN(C)S(=O)(=O)c1cccc(NC(=O)COC(=O)COc2ccc(Br)cc2)c1,45,1,-10,i,-6,-3
Cn1c(SCC(=O)NCc2ccco2)nnc1C1CCCC1,33,0,7,i,-3,-7
Cc1ccc(-n2c(=O)c3c4c(sc3n3c(=S)[nH]nc23)CCC4)cc1,-32,-94,0,i,-8,35
Cc1ccc(NC(=O)CN2C(=O)CSc3ccc(S(=O)(=O)N4CCCCC4)cc32)cc1,24,7,x,x,-3,-4
O=C1CC(Sc2nnc(-c3ccccc3O)o2)C(=O)N1c1ccccc1 (stereo unspecified),95*,-13,4,i,-3,-2
COc1cc(C(=O)c2cc3c(cc2C)OCO3)cc(OC)c1OC,x,3,x,x,x,x
CCCCNC(=O)COC(=O)c1c2c(nc3ccccc13)/C(=C/c1cccs1)CC2,-6,-17,85,i,x,x
CCC(=O)OC1(C)C(=O)C2=COC(c3ccc(OC)cc3)=CC2=C(Br)C1=O (stereo unspecified),26,-25,u,u,7,-2
CCc1nnc(NS(=O)(=O)c2ccc(NC(=S)NC(=O)c3ccc(F)cc3)cc2)s1,-6,28,0.6*,i,0,1
Cc1ccccc1-n1cnnc1SCC(=O)Nc1cccnc1Cl,-7,15,-5,i,0,-6
SMILES,PHOSPHO1 block,PABP1 MLLE inh,eIF4H inh,PABP polyA inh,A3A deaminase,APOBEC3G inh
O=C(Nc1ccn(Cc2ccc(Cl)cc2)n1)c1ccccc1,-22,7,-2,i,-1,-1
COc1ccc(-c2n[nH]c(=S)n2-c2ccccc2C)cc1,-60,-4,-7,i,-8,19
CCOC(=O)c1ccc2c(c1)C1C=CCC1C(C(=O)O)N2 (stereo unspecified),7,x,92*,+,98,88
Clc1cccc(Cl)c1CSc1nnc(/C=C/c2ccccc2)o1,66*,-12,-1,i,-4,-7
C[C@H](CO)N1C[C@H](C)[C@@H](CN(C)Cc2ccc(C(=O)O)cc2)Oc2c(cccc2N(C)C)C1=O,x,-5,x,x,-7,-8
O=C1NCN(c2ccccc2)C12CCN(c1nnnn1-c1ccccc1)CC2,-16,4,-17,i,-1,-3
O=C(CN1CCN(c2ccccn2)CC1)Nc1ccc(Oc2ccccc2)cc1,15,4,+,i,-7,-10
Cc1ccc(S(=O)(=O)NC(Cc2ccccc2)C(=O)O)cc1C (stereo unspecified),15,12,2,i,-4,-8
CNC(=S)NNC(=O)c1sccc1OCc1cccc(C(F)(F)F)c1,69*,-81,-7,i,-4,-10
CCc1nnc(NC(=O)c2cc(-c3ccccn3)nc3ccc(Br)cc23)s1,72*,24,14,i,0,-4
O=c1oc2ccc(Cl)cc2nc1/C=C(\O)c1ccco1,38,-78,3,i,-6,-9
Cc1ccc(-c2csc(Nc3ccc(C(=O)O)cc3)[n+]2Cc2ccccc2)cc1,62*,10,17,i,-8,-2
CCNC(=S)NNC(=O)Nc1ccccc1,79*,-98,8,i,2,-2
COCCN(C(=O)COC(=O)c1ccc(Cl)nc1)c1c(N)n(Cc2ccccc2)c(=O)[nH]c1=O,x,-5,x,x,5,-6
N=c1sccn1CC(=O)NC(c1ccccc1)c1ccccc1,32,2,1.1*,i,6,1
C=CCn1c(-c2cccc(OC)c2OC)n[nH]c1=S,-86,-23,0,u,-4,12
Cc1ccn2cc(CC(=O)O)nc2c1,52,18,u,+,27,4
COc1cc(C(c2nnnn2C(C)(C)C)N2CCN(c3nc4ccccc4s3)CC2)ccc1O (stereo unspecified),61*,10,-6,i,1,-3
O=C(CSc1nnc(-c2ccc(O)cc2)n1Cc1ccco1)c1ccccc1,49,-11,7,i,2,-5
Cc1nc2c([nH]1)C1(CCN(Cc3ccccc3)CC1)C(C#N)=C(N)O2,4,5,45*,+,0,-5
CC(C(=O)Nc1nncs1)N1C(=O)C2C3C=CC(C3)C2C1=O (stereo unspecified),23,3,u,+,-2,-5
Cc1nc2ccc(C(C(F)(F)F)(C(F)(F)F)C(F)(F)F)cc2[nH]1,-11,6,13,i,-2,-4
Nc1c(S(=O)(=O)c2ccccc2)c2nc3ccccc3nc2n1/N=C/c1ccco1,31,-36,64,+,3,-6
N=c1ccccn1CC(O)COc1ccccc1 (stereo unspecified),-21,-3,u,u,4,-1
O=C(c1ccc(Cl)cc1Cl)N1CCN(c2ccc(N3CCOCC3)nn2)CC1,x,4,x,x,-3,6

# High-throughput results: PubChem, Sanford-Burnham Center for Chemical Genomics
